A short description of test [1]: binders of probe aFSTL3 on microarray, primary screen, stem cell growth factor project, biochemical, small-molecule microarray, fluorescence 635/667 (AID 1064).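 Also: measures binding of the biotinylated anti-FSTL3 antibody to printed compounds.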 To be noted: higher = more signal.
The nature of test [2]: binders from COS7 lysate, DM2A8 probe, primary screen, torsin A project, cell lysate, small-molecule microarray, fluorescence 635/667 (AID 1065). The following applies: higher = more signal, COS7 lysate expressing mutant human TOR1A.
Test [3] in a line: binders of probe aFGF2 on microarray, primary screen, stem cell growth factor project, biochemical, small-molecule microarray, fluorescence 635/667 (AID 1067).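 Also: measures binding of biotinylated aFGF2 protein to printed compounds on slides; z-score merges feature fluorescence and signal-to-noise across triplicate slides.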 The following applies: higher = more signal.
The nature of test [4]: binders of probe aFGF10 on microarray, primary screen, stem cell growth factor project, biochemical, small-molecule microarray, fluorescence 635/667 (AID 1071).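 Also: score merges 667 nm spot intensity and signal to noise from triplicate slides.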 To be noted: higher = more signal.
Test [5] deals with Neurogenic locus notch homolog protein 2 (Homo sapiens) (UniProt Q04721). As to the kind of experiment: Notch2 binders on small-molecule microarrays, primary screen, biochemical, small-molecule microarray, 635 nm fluorescence, stem cell growth factors (AID 1073). The following applies: Notch2 binding, higher = more signal.
Chain of Neurogenic locus notch homolog protein 2 (Homo sapiens) (Q04721 whole entry, looked up, canonical isoform): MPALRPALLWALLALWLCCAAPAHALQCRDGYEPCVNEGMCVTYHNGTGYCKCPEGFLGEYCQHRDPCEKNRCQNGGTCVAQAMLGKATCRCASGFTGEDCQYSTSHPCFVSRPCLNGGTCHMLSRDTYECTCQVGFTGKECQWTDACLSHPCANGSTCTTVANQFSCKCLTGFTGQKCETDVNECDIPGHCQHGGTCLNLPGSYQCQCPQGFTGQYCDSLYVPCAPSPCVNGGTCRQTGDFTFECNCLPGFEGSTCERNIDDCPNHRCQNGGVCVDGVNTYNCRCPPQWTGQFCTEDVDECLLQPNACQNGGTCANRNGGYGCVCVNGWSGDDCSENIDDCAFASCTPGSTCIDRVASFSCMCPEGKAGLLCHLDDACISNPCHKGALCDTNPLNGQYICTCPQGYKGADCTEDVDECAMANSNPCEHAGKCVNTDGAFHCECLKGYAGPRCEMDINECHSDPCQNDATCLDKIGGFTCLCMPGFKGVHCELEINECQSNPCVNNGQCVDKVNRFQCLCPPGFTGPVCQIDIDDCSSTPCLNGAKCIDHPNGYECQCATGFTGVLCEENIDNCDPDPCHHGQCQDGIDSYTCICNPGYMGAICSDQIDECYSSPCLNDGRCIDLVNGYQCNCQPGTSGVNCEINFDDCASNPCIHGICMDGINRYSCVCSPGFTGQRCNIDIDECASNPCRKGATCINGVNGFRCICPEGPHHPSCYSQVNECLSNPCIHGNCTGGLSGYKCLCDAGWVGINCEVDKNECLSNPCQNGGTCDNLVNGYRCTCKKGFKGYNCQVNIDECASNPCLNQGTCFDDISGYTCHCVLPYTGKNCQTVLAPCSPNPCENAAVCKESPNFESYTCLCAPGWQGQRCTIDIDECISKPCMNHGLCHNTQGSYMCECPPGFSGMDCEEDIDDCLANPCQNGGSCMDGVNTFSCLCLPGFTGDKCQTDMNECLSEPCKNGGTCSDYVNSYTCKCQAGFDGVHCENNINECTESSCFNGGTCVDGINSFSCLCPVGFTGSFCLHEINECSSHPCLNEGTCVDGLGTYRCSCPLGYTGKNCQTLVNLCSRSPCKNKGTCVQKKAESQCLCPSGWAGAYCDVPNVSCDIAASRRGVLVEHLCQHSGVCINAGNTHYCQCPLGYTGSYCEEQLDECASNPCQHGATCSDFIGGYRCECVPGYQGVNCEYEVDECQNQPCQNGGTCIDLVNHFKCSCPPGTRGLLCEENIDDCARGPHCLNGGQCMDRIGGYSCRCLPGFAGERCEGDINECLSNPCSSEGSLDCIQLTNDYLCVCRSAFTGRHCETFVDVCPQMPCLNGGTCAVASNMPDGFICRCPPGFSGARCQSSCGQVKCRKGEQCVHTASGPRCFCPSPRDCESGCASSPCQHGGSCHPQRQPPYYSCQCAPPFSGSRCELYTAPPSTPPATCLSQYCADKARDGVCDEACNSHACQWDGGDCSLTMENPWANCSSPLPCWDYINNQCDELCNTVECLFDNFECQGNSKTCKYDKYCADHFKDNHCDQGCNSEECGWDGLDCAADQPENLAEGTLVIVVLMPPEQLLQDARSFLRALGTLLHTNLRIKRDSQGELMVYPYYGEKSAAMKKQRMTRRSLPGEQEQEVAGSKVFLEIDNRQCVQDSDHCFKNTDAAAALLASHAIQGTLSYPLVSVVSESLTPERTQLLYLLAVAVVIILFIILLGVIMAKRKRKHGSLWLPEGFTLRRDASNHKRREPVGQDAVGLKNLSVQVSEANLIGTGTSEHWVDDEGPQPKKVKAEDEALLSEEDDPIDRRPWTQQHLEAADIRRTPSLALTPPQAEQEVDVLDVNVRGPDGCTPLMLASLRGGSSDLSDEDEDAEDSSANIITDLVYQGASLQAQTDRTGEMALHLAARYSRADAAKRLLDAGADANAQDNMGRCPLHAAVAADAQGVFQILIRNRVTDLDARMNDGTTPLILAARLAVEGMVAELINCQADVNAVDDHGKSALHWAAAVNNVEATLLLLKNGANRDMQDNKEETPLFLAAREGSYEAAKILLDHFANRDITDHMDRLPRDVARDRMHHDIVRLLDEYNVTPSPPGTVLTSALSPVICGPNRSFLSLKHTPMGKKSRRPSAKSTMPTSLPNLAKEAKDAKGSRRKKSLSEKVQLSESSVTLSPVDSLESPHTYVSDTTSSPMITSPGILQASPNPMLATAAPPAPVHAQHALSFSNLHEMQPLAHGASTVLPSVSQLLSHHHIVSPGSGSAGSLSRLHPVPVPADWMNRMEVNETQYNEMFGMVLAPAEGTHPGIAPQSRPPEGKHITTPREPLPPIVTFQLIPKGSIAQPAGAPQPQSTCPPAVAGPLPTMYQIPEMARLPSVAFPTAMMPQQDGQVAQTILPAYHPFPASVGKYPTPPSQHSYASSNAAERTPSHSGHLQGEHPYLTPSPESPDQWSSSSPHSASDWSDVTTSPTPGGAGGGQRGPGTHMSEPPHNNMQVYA
In test [6] the target is Pro-neuregulin-1, membrane-bound isoform (Homo sapiens) (UniProt Q02297). In words: NRG1 binders on small-molecule microarrays, primary screen, psychiatric disease protein project, biochemical, small-molecule microarray, fluorescence 635/667 (AID 1075).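 Also: score combines 667 nm spot fluorescence with signal to noise.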 To be noted: NRG1 binding, 635 nm fluorescence, higher = more signal.
Chain of Pro-neuregulin-1, membrane-bound isoform (Homo sapiens) (Q02297 whole entry, looked up, the tested form may be a part, canonical isoform): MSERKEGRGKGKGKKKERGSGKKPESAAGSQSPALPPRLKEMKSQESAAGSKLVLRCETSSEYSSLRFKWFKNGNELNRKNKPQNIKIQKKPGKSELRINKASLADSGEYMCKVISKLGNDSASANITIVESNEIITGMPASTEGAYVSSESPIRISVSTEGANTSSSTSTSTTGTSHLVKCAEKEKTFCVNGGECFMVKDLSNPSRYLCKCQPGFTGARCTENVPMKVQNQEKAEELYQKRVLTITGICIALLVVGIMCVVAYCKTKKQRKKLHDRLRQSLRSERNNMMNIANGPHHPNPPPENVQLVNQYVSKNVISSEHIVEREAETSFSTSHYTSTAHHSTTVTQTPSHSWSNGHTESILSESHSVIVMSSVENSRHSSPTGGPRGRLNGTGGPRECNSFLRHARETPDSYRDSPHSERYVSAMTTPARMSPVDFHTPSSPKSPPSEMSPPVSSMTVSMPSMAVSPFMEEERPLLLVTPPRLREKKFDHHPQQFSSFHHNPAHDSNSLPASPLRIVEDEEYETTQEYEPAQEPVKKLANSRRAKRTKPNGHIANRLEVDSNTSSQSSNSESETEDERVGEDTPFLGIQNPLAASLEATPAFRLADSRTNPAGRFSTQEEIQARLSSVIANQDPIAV
Test [7] concerns Neuregulin-1 EGF-like domain. In words: binders of neuregulin-1 EGF-like domain, primary screen, biochemical, small-molecule microarray, 635 nm fluorescence (AID 1081).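 Also: binding of the protein to compounds printed on small-molecule microarray slides.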 The following applies: small-molecule microarray binding, higher = more signal.
Test [8] is described as follows: FRG1 promoter luciferase signal modulators, primary screen, FRG1 inhibition for FSHD, cell-based, C2C12 myotubes, firefly/Renilla luciferase, luminescence (AID 1084). To be noted: higher = more signal, called active from +8 up or from −8 down.
Test [9] is described as follows: binders of probe aFST on microarray, primary screen, stem cell growth factor project, biochemical, small-molecule microarray, fluorescence 635/667 (AID 1086).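 Also: score merges 667 nm fluorescence with signal-to-noise of each printed compound spot.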 To be noted: higher = more signal.
A short description of test [10]: binders of probe aHhip on microarray, primary screen, stem cell growth factor project, biochemical, small-molecule microarray, fluorescence 635/667 (AID 1087).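 Also: score merges spot fluorescence at 667nm with spot signal to noise ratio.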 To be noted: higher = more signal.

Each structure is given as a SMILES string. Active and inactive are the calls of the source.

Turning to `C=CC[C@@]1(C(=O)NCc2ccccc2)N=C(c2ccc(OCCCO)cc2)O[C@@H]1c1ccccc1CN=[N+]=[N-]`, the composite z-score in test [1] was 0.351; in [2], -0.651; in test [3] it was 0.153; in [4] it was 0.799; in [5], 1.54; in test [6], 1.57. Further, the composite z-score in test [7] is 1.2; in test [9] it was 1.44; in test [10], -0.0237. Also, the z-score in [8] was -2.56 (inactive).
With `COCCOC(=O)N1C(=O)[C@@]2(c3ccccc31)[C@H](c1ccc(O)cc1)N1[C@H](c3ccccc3)[C@H](c3ccccc3)OC(=O)[C@H]1[C@@H]2C(N)=O`, the composite z-score in test [1] was 0.113; in test [2] it was 0.192; in [3] it was -0.106; in [4] it was -0.304; in test [5], -0.818; in test [6], 0.178. Besides, the values for the composite z-score in test [7], in test [9] and in test [10] were 0.651, -0.722 and -0.226, respectively. Further, the z-score in test [8] is -1.16 (inactive).
Take `Cc1ccc(S[C@]2(C(=O)NCCCN(C)C)CC(=O)N(Cc3ccccc3)[C@@H]2c2ccc(CO)cc2)cc1`: the composite z-score in test [1] is 1.15; in [2], -0.533; in [3], -0.145; in test [4] it was -0.193; in test [5], -1.24; in [6], -0.234. For the same compound, the composite z-score is -1.11 in test [7], -0.101 in test [9] and -0.409 in test [10]. The z-score in [8] was -1.76 (inactive).
With `C#C[C@H]1Oc2ccccc2S(=O)(=O)N2CCC[C@@H]12`, the composite z-score in [1] is 0.246; in [2], 0.321; in test [3] it was -0.116; in [4], -0.223; in test [5] it was -0.564; in [6], -0.671. Besides, the composite z-score was -0.344 in [7], 0.0511 in test [9] and 0.0373 in test [10]. The z-score in test [8] is -0.316 (inactive).
For `C=CCC(OC(C)=O)[C@@H]1[C@@H](N(Cc2ccc(-c3ccccc3)cc2)C(=O)c2ccc(C)cc2)c2cc(OCCCO)ccc2N1C(=O)Cc1ccc(OC)cc1` (stereo not given in full), the composite z-score in [1] was -0.0305; in [2], 0.0667; in [3], -0.078; in test [4], 0.27; in [5], -0.0045; in test [6] it was -0.369. Also, the composite z-score in test [7] is -0.453; in [9], 0.255; in test [10], -0.0994. For the same compound, the z-score in test [8] was -1.32 (inactive).
With `O=C(NCC(O)CO)[C@@]1(Cc2ccccc2)N=C(c2ccc(OCCCO)cc2)O[C@H]1c1ccccc1` (stereo not given in full), the composite z-score in [1] is 1.32; in test [2], 0.691; in test [3], 0.16; in test [4], 0.36; in [5], -0.0617; in test [6], 1.39. For the same compound, the composite z-score in test [7] was determined as 1.26; in test [9] it was 1.08; in test [10], 0.415. In addition, the z-score in test [8] was -1.89 (inactive).
Turning to `C=CC[C@]1(C(=O)NCCN2CCOCC2)N=C(c2ccc(OCCCO)cc2)O[C@H]1c1ccccc1N=[N+]=[N-]`, the composite z-score amounted to 1.13 in [1]; 0.562 in test [2]; 0.178 in test [3]; 0.32 in test [4]; 0.832 in test [5]; 1.56 in test [6]. Besides, the composite z-score in test [7] was 1.14; in test [9] it was 1.08; in [10], 0.176. Also, in test [8], the z-score was 1.98 (inactive).
`O=S(=O)(NCCCO)c1ccc(Br)cc1`: the composite z-score was -0.109 in [1]; 1.04 in test [2]; -0.112 in test [3]; 0.209 in test [4]; 0.433 in [5]; 1.07 in test [6]. The composite z-score in [7] is 1.07; in test [9], 0.14; in [10], -0.226. Further, the z-score in [8] was -1.91 (inactive).
For `NC(=O)NCC#Cc1ccc2c(c1)[C@]1(C(=O)N2)[C@H](c2ccccc2OCCO)N2[C@H](c3ccccc3)[C@H](c3ccccc3)OC(=O)[C@H]2[C@@H]1C(=O)N1CCCCCCC1`, the composite z-score was 3.75 in test [1]; 1.38 in test [2]; 0.866 in [3]; 0.803 in [4]; 1.38 in test [5]; 1.31 in test [6]. In addition, the composite z-score in test [7] is 1.08; in [9] it was 3.41; in test [10] it was 3.04. In addition, the z-score in [8] is -1.7 (inactive).
In the case of `CCOC(=O)C1=CC[C@@H](c2ccccc2)N(S(=O)(=O)c2ccc(C)cc2)[C@H]1c1ccc(C#N)cc1`, the composite z-score in [1] is -0.0221; in test [2], 0.381; in test [3], 0.054; in test [4], 0.359; in test [5] it was 1.43; in test [6] it was 1. Further, the figures for the composite z-score in test [7], in [9] and in test [10] were 1.01, 0.832 and -0.161, respectively. Also, the z-score in test [8] was -1.59 (inactive).
Turning to `COc1ccc([Si](C)(C)[C@@H]2[C@@H](CCO)O[C@]3(C(=O)N(Cc4ccc(N5C(=O)c6cccc7cccc5c67)cc4)c4ccccc43)[C@H]2C)cc1`, the composite z-score is 0.458 in test [1]; 0.23 in test [2]; -0.0566 in test [3]; -0.383 in test [4]; -0.35 in [5]; 0.995 in [6]. Further, the composite z-score in [7] is 0.695; in test [9], -0.292; in [10], -0.189. Also, the z-score in [8] was -3.01 (inactive).
As for `CC(C)N1C(=O)c2ccccc2[C@](C)(C(=O)NCCCN(C)C)[C@@H]1c1ccc(CO)cc1`, the composite z-score was 0.261 in test [1]; 1.04 in test [2]; -0.154 in test [3]; -0.231 in [4]; -0.595 in test [5]; 0.724 in test [6]. The composite z-score in test [7] was 1.07; in [9], -0.128; in test [10], -0.0672. The z-score in test [8] is 1.47 (inactive).
Take `O=C1O[C@@H](c2ccccc2)[C@@H](c2ccccc2)N2[C@@H](c3ccc(O)cc3)[C@]3(C(=O)Nc4ccc(C#CCCO)cc43)[C@@H](C(=O)N3CCCCCCC3)[C@H]12`: the composite z-score was determined as 2.71 in [1]; 1.72 in test [2]; 0.442 in test [3]; 0.888 in test [4]; 0.347 in test [5]; 1.62 in test [6]. The results for the composite z-score in test [7], in test [9] and in [10] were 1.25, 2.57 and 1.64, respectively. Further, the z-score in test [8] is -1.61 (inactive).
For `C=C(CCCC)C(=O)CC[C@H](OC(=O)c1ccccc1-c1ccccc1C(=O)O)c1ccc(CO)o1`, the composite z-score in test [1] is -0.619; in [2], 0.779; in [3] it was -0.0206; in test [4], 1.16; in test [5] it was 0.455; in test [6], 0.606. In addition, the composite z-score in test [7] is 1.25; in [9], 0.367; in test [10] it was -0.0994. Also, in [8], the z-score was -0.225 (inactive).
On to `COc1ccc(C(=O)Nc2cccc(CN3C(=O)[C@@]4(O[C@@H](CC(=O)N5Cc6ccccc6C[C@H]5CO)[C@H]([Si](C)(C)c5ccc(OC)cc5)[C@H]4C)c4ccccc43)c2)cc1`, for which the composite z-score is 0.0279 in test [1]; 1.09 in test [2]; -0.0924 in test [3]; 0.505 in test [4]; 0.493 in test [5]; 0.598 in test [6]. Besides, the composite z-score in test [7] was 1.25; in test [9], 0.349; in [10], -0.0994. Also, the z-score in test [8] is -2.95 (inactive).
As for `CCCCCN1CC=CC23O[C@@H]4C=CCCOC(=O)C4[C@H]2C(=O)N(CCCO)[C@@H]3C1=O` (stereo not given in full), the composite z-score is 0.0241 in test [1]; -0.615 in [2]; -0.186 in test [3]; 0.0149 in test [4]; -0.755 in test [5]; -0.454 in test [6]. Besides, the composite z-score in [7] was 0.266; in test [9], -0.108; in [10], -0.236. Besides, in test [8], the z-score was -0.482 (inactive).
`O=C(CS)NCCCCCCNC(=O)[C@H]1C[C@H]2C(=O)N3CCC[C@H]3C(=O)N2[C@H]1c1ccc(O)cc1`: the composite z-score was 0.112 in test [1]; -0.0248 in test [2]; -0.0759 in test [3]; -0.15 in [4]; -0.183 in test [5]; 0.883 in test [6]. For the same compound, the results for the composite z-score in test [7], in test [9] and in test [10] were 1.31, 0.416 and 0.0749, respectively. The z-score in test [8] was 1.04 (inactive).

The values above are taken from PubChem BioAssay.
